Test results reported in PubChem BioAssay.

Experiments:
[1] = test system: Human papillomavirus type 1a protein E7 (residues 44-93); experiment: HPV1a E7 fragment binders on microarrays, primary screen, biochemical, small-molecule microarray, residues 44-93, 635 nm fluorescence (AID 1108); details: small-molecule microarray binding, fluorescence 635 nm; higher = more signal;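 further: E7 fragment applied at 1 µg/mL in TBST for 1 h at 4 C; score combines spot fluorescence with its signal to noise ratio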
[2] = modulators of HCV replicon luciferase signal, primary screen, HCV replication inhibitor project, Huh7 cells, luciferase reporter (AID 1109); details: 48 h, higher = more signal;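 further: huh7 hepatoma cells harbouring a luciferase neomycin HCV replicon reporter; luciferase luminescence as measure of HCV replicon replication; test concentration not given here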
[3] = molecular target: Left-right determination factor 2 (Homo sapiens) (UniProt O00292); experiment: LEFTY2 binders on small-molecule microarrays, primary screen, biochemical, small-molecule microarray, 635 nm fluorescence scan (AID 1110); details: LEFTY2 binding, higher = more signal
Left-right determination factor 2 (Homo sapiens), sequence (O00292 whole entry, looked up): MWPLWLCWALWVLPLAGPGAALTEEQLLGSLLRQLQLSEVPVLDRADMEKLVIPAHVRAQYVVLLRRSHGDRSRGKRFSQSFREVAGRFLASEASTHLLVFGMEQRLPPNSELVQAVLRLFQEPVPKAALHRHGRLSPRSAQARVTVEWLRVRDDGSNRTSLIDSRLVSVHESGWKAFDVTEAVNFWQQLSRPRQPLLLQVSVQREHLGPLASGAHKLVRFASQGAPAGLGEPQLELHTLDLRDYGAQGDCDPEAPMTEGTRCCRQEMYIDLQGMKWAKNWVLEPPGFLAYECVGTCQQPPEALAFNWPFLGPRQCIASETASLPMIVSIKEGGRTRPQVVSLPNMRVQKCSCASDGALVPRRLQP

[4] = molecular target: Calmodulin-1 (Homo sapiens) (UniProt P0DP23); experiment: CALM1 binders on microarrays, EGTA buffer, profiling panel, biochemical, small-molecule microarray, Cy5-labelled CALM1 (AID 1111); details: Cy5-CALM1 binding fluorescence, higher = more signal;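 further: labelled calmodulin applied in Tris saline Tween buffer holding calcium plus EGTA and DTT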
[5] = molecular target: Calmodulin-1 (Homo sapiens) (UniProt P0DP23); experiment: calcium-bound CALM1 binders on microarrays, profiling panel, artefact control for SMM control-protein annotation, biochemical, small-molecule microarray, Cy5-labelled CALM1, plus calcium (AID 1112); details: Cy5-CALM1 binding fluorescence, higher = more signal;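 further: score merges spot fluorescence with signal to noise from triplicate slides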
[6] = small-molecule microarray binders of probe aWnt5a, primary screen, biochemical, biotinylated probe, 635/667 nm fluorescence (AID 1113); details: higher = more signal;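 further: score merges 667 nm fluorescence intensity with signal-to-noise per printed feature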
[7] = small-molecule microarray binders of probe aShh, primary screen, biochemical, biotinylated probe, 635/667 nm fluorescence (AID 1114); details: higher = more signal;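 further: probe is biotin-labelled aShh protein from a stem cell growth factor screen; measures binding of labelled protein to compounds printed on the slide; score merges feature fluorescence at 667 nm with signal-to-noise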
[8] = small-molecule microarray binders of probe aNog, primary screen, biochemical, biotinylated probe, 635/667 nm fluorescence (AID 1115); details: higher = more signal;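 further: probe is biotinylated aNog protein used at 0.15 µg/mL for 1 h at 4 C; z-score combines 667 nm fluorescence of each spot with its signal to noise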
[9] = molecular target: Torsin-1A-interacting protein 1 (Homo sapiens) (UniProt Q5JTV8); experiment: LAP1 binders from COS7 cell lysate, primary screen, small-molecule microarray, 635/667 nm fluorescence (AID 1116); details: COS7-hLAP1 lysate binding, 635 nm fluorescence, higher = more signal
Torsin-1A-interacting protein 1 (Homo sapiens), sequence (Q5JTV8 whole entry, looked up): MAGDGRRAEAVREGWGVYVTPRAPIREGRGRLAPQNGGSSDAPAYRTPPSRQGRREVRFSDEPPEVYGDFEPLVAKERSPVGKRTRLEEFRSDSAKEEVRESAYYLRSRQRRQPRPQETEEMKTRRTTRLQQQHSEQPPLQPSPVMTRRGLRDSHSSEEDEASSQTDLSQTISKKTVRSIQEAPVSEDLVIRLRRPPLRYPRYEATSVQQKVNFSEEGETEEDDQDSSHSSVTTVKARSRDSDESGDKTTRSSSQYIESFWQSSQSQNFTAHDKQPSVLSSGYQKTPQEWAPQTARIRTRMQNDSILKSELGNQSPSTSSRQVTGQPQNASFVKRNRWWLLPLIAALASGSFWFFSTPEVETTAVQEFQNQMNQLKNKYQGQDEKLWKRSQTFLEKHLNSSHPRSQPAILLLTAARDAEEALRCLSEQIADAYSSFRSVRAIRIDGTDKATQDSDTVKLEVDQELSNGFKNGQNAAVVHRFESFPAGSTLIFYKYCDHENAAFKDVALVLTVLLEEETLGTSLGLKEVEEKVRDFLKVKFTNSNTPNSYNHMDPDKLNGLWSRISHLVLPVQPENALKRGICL

[10] = molecular target: Alpha-bungarotoxin (Bungarus multicinctus) (UniProt P60615); experiment: alpha-bungarotoxin binders on microarray, profiling panel, artefact control for SMM control protein annotation, biochemical, small-molecule microarray, Alexa647 label, 635/667 nm fluorescence (AID 1117); details: alpha-BTX-A647 binding fluorescence, higher = more signal
Alpha-bungarotoxin (Bungarus multicinctus), sequence (P60615 whole entry, looked up): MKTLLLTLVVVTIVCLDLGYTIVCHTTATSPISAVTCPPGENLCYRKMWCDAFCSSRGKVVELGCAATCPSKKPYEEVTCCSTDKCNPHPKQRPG

Row | Structure (SMILES) | composite z-score [1] | z-score [2] | composite z-score [3] | composite z-score [4] | composite z-score [5] | composite z-score [6] | composite z-score [7] | composite z-score [8] | composite z-score [9] | composite z-score [10]
1 | CN1C(=O)C2C=CC(C(O)C3CCCCC3)N(Nc3ccc([N+](=O)[O-])cc3[N+](=O)[O-])C2C1=O (stereo not given) | 1.28 | -0.613 | 0.0511 | 1.42 | 0.377 | -0.0472 | 0.13 | 1.59 | 1.28 | 1.34
2 | COC(=O)c1c(CC[C@@H](CO)NC(=O)N2CCC[C@H]2Cn2cc(-c3ccccn3)nn2)oc(C(C)=O)c1C(=O)OC | 0.0413 | -1.03 | -0.219 | -0.209 | -0.747 | -0.152 | -0.0474 | -0.0418 | -0.219 | -0.0614
3 | O=C1O[C@H](c2ccccc2)[C@H](c2ccccc2)N2[C@H]1[C@@H](C(=O)O)[C@]1(C(=O)Nc3ccc(C#CC4=CCCCC4)cc31)[C@H]2c1ccccc1OCCO | -0.65 | -2.4 | 0.663 | 1.61 | 0.179 | 0.795 | -0.602 | 0.948 | 0.926 | 2.23
4 | CC(C)C[C@@H]1NC(=O)[C@@H]2C[C@H](C(=O)NCCCCCN)[C@H](c3cccc(OCCO)c3)N2C1=O | 0.828 | -0.352 | 0.197 | 1.36 | 0.615 | -0.0896 | -0.153 | -0.282 | 1.36 | 0.417
5 | CN1C(=O)C2C=CC(C(O)c3cc(C(F)(F)F)cc(C(F)(F)F)c3)N(N3CCCCC3)C2C1=O (stereo not given) | 1.24 | -0.353 | -0.599 | 1.34 | 0.769 | 0.0775 | 0.42 | 1.15 | 0.287 | 0.49
6 | CCCCCCC#C[Si](O[C@H](c1ccccc1)c1cn([C@H](CO)Cc2ccccc2)nn1)(C(C)C)C(C)C | 0.205 | -0.462 | -0.154 | -0.27 | 0.105 | -0.096 | 0.298 | -0.443 | 0.8 | -0.218
7 | Cc1ccc(S[C@]2(C(=O)NC3CC3)CC(=O)N(C3Cc4ccccc4C3)[C@@H]2c2ccc(CO)cc2)cc1 | 1.27 | -1.08 | -1.7 | -0.0137 | 0.0662 | -0.258 | -0.154 | 0.354 | 0.439 | -0.441
8 | COCCOC(=O)N1C(=O)[C@@]2(c3cc(C#CC4=CCCCC4)ccc31)[C@H](C(=O)Nc1nc3ccccc3s1)[C@H]1C(=O)O[C@H](c3ccccc3)[C@H](c3ccccc3)N1[C@@H]2c1ccc(OCCO)cc1 | 1.05 | -1.09 | 0.269 | 0.792 | -0.171 | -0.0685 | -0.196 | -0.337 | 0.47 | 0.387
9 | O=C1c2ccccc2[C@](Cc2ccccc2I)(C(=O)NC2CC2)[C@H](c2ccc(CO)cc2)N1C1CCCCC1 | 1.46 | -1.62 | 0.272 | 0.675 | 0.0028 | -0.176 | -0.421 | -0.0067 | 0.547 | 1.38
10 | COCC(=C=CC[C@H](O)c1ccccc1OCCO)C[C@H](O)c1cc(Cl)cc(Cl)c1O | 1.31 | -4.43 | 0.223 | 0.068 | -0.596 | 0.0357 | 0.207 | 0.464 | 0.743 | 1.08
11 | COC(=O)[C@@]1(Cc2ccccc2)[C@H]2c3cc(C(=O)N4CCCC4)n(CC4CC4)c3C[C@H]2CN1C(=O)c1ccccc1 | 1.39 | -2.17 | 0.192 | 1.13 | 0.697 | 0.647 | 0.834 | 2.57 | 0.079 | 0.615
12 | COC(=O)[C@@]1(Cc2ccc(F)cc2)[C@H]2c3cc(C(=O)N4CCCC4)n(Cc4cc(C)n(C)n4)c3C[C@H]2CN1C(=O)c1ccccc1 | 0.95 | -1.17 | -0.857 | 2.36 | 1.38 | 0.143 | 0.356 | 2.16 | 3.13 | 0.251
13 | NCCCCCNC(=O)[C@@H]1C[C@@H]2C(=O)N[C@@H](Cc3ccccc3)C(=O)N2[C@@H]1c1cccc(OCCO)c1 | 0.762 | -0.988 | -0.178 | 0.429 | 0.791 | 0.404 | -0.0652 | 0.0256 | 0.362 | 1.69
14 | CCCCN1CC=CC23O[C@@H]4/C=C\CCC(C)OC(=O)C4[C@H]2C(=O)N(CCCCCO)[C@@H]3C1=O (stereo not given in full) | 0.15 | -0.275 | -1.39 | -0.78 | 0.0481 | -0.191 | -0.214 | -0.21 | 1.27 | -1.14
